GC-B act: GC-B (human) receptor activation; HEK293-GC-B cells, CNP EC30, cGMP TR-FRET; 0% at EC30 CNP, 100% saturating CNP; P20594; AID 1920062; activation, % at 10 µM; 0.11% of 370,000 active;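 active = activation at 10 µM reaching about 35% in either raw or pattern-adjusted values, limit read from the data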
Target sequence (P20594 whole entry, looked up): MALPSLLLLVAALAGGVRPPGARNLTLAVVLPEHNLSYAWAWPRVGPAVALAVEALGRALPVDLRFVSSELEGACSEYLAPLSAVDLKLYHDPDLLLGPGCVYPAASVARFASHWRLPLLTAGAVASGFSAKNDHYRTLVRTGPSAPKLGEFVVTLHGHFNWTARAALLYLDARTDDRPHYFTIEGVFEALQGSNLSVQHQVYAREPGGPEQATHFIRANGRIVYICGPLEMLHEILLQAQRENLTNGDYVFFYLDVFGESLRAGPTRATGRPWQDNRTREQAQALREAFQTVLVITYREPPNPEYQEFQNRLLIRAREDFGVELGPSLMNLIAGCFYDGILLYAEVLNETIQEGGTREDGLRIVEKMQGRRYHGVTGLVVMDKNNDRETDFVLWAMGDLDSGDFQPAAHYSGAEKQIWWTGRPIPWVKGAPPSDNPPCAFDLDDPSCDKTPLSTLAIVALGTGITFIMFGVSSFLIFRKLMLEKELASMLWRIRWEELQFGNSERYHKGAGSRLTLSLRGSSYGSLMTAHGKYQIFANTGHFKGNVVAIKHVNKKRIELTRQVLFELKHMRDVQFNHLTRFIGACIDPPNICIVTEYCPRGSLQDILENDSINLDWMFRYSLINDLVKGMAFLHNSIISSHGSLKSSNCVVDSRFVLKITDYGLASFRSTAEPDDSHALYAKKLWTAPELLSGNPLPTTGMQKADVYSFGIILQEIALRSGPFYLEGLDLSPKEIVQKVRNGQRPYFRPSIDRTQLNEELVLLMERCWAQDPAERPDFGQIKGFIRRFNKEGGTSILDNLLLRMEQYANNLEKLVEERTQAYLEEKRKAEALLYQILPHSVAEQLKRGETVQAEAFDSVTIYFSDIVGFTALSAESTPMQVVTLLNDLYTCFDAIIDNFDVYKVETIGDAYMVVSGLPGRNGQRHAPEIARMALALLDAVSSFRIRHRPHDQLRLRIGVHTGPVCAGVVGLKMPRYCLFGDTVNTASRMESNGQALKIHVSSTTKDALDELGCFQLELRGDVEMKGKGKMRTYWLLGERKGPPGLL
Efflux pump inh: blocks antifungal efflux pumps in multiplex yeast assay; inhibition, % at 10 µM; S. cerevisiae Candida pump triplex, Nile Red efflux; 0.44% of 330,000 active;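 active = plate passing quality check with inhibition over a set limit, or well fluorescence over plate mean plus 4 SD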;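 note: Nile Red retained in pooled yeast measured as flow cytometry median fluorescence; higher means more Nile Red kept so more efflux inhibition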
GC-A act: GC-A (human) enzyme activation. activation, % at 10 µM. P16066. 0.14% of 370,000 active. HEK293 GC-A cells, cGMP TR-FRET, EC30 ANP; 0% at EC30 ANP, 100% saturating ANP; in the data active = activation above about 40%
A1 inh: inhibitors of the anti-apoptotic protein A1, read as caspase activation; MEF A1-2A-BIM cells, Caspase-Glo 3/7 luminescence, 3 h; percent of clofoctol response, vehicle zero; caspase activation, % (concentration not given with the values); 0.066% of 330,000 active; AID 2462;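 active = over half of replicate activation scores above 10%, or exactly half above 10 with the replicate mean above 10; inconclusive = replicate mean below 10 yet half the replicates above 10; inactive = over half of replicates below 10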
HSV augment: HSV replication enhancement | HSV replication augmentation in cells, fold increase | maximum fold increase | 0.005% of 220,000 active; in the data active = maximum fold increase above about 1.5; inconclusive = no clear call, values can overlap the other calls; tested in PC3 cells
TAG inh: triacylglycerol accumulation inhibition. 0.66% of 230,000 active. AID 651582. H9c2 cells, Nile Red lipid (TAG) fluorescence; cells loaded with 200 µM oleic acid. inhibition, % at 12.5 µM;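 active = pattern-corrected inhibition of lipid staining of at least 50% with the nuclear-stain viability signal not falling by more than 50%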
Of the large screens only hits and unclear results are named; the others gave an inactive call. In the library only some 1% were active in any assay of this set; here they are far more common.

O=C(NCc1ccccc1)C1(C(=O)C2CC2)CC(c2ccccn2)=NO1 (centres undefined)	none (no result: Efflux pump inh, A1 inh, HSV augment, TAG inh)
COc1ccc(C[N+]2=C(N)NC3=C(C)Cn4c(=O)n(-c5ccccc5)c(=O)n4C3C2)c(OC)c1 (centres undefined)	none (no result: Efflux pump inh, A1 inh, HSV augment, TAG inh)
COc1ccc(CNS(=O)(=O)c2ccc3c(c2)CCN3C(=O)C2CCC2)cc1	none (no result: HSV augment, TAG inh)
CC(C)(C)c1ccc2c(c1)C(=O)c1ccccc1C2=O	none (no result: TAG inh)
CCN1C(Nc2ccccc2)=NC[C@@H]1Cc1ccccc1	none (no result: HSV augment)
COc1cc2c(cc1OC)C(=O)N1[C@H]3c4ccccc4OC[C@@H]3[C@H](c3ccccc3)[C@]1(C)C(=O)N2	none (no result: HSV augment)
CCC(=O)Nc1ccc(N2CCN(Cc3ccccc3)CC2)cc1	none
NS(=O)(=O)c1ccc(N/N=C/c2cn(-c3ccccc3)nc2-c2ccccc2)c([N+](=O)[O-])c1	A1 inh 5.8
Cc1ccc(CN2CCCCC(NC(=O)Nc3ccccc3F)C2=O)cc1 (centres undefined)	none (no result: Efflux pump inh, A1 inh, HSV augment, TAG inh)
Cc1c(N=C2C=CC(=O)c3ccccc32)c(=O)n(-c2ccccc2)n1C	GC-A act 73 (no result: Efflux pump inh, A1 inh)
c1ccc(-[n+]2nc(Nc3cccc4ccccc34)sc2-c2c3ccccc3cc3ccccc23)cc1	TAG inh 106 (no result: GC-B act, GC-A act, HSV augment)
O=C(N/N=C/c1ccc(-c2ccc([N+](=O)[O-])cc2)o1)C(O)c1ccccc1 (centres undefined)	GC-B act 40, GC-A act 42
COc1ccc(NC(=O)c2c(N)no[n+]2[O-])cc1	none
COc1ccc(CN2CCC(CNC(=O)NC3CCC(C)CC3)CC2)cc1 (centres undefined)	none (no result: Efflux pump inh, A1 inh, HSV augment, TAG inh)
CC(=O)c1c(COC(=O)c2ccc(Cl)cc2)nc2ccccc2[n+]1[O-]	none
CCOC(=O)C(C(=O)OCC)C(C(=O)OCC)N1CCOCC1 (centres undefined)	A1 inh inconclusive, TAG inh 99
COc1cc(OC)c2c(-c3ccccc3)cc(=O)oc2c1C(CCN1CCCC(C)C1)c1ccc(N(C)C)cc1 (centres undefined)	TAG inh 94
O=C(CN1CCCC1)Nc1ccc(-c2nc3cc(NC(=O)CN4CCCC4)ccc3o2)cc1	TAG inh 52
CCOCCOC(=O)COc1ccc2c(-c3ccccc3)cc(=O)oc2c1	GC-A act 51.7 (no result: TAG inh)
CN1CC(=O)N2[C@H](c3ccc4c(c3)OCO4)c3[nH]c4ccccc4c3C[C@@H]2C1=O	GC-B act 57, GC-A act 49
CCOC(=O)C1=C(COC(=O)Cc2c(F)cccc2Cl)NC(=O)NC1C (centres undefined)	GC-B act 36 (no result: HSV augment)
CCS(=O)(=O)c1ncc(Cl)c(C(=O)Nc2ccc(S(=O)(=O)N3CCCC(C)C3)cc2)n1 (centres undefined)	GC-B act 41, GC-A act 43, A1 inh 49 (no result: HSV augment, TAG inh)
COc1cc(NC(=O)c2ccccc2)c(OC)cc1NC(=O)Cc1ccc(Br)cc1	A1 inh 12 (no result: HSV augment)
O=C(CC(=O)c1ccccc1)c1ccccc1	none (no result: Efflux pump inh, A1 inh, HSV augment)
COCCn1c(-c2ccc(-c3ccccc3Cl)o2)nc2c1c(=O)[nH]c(=O)n2CC(C)C	GC-B act 36.5
CC(C)(C)C1CCC2(CC1)C(Nc1cccc(C(F)(F)F)c1)=NC(=S)N2CC#N (centres undefined)	GC-B act 45.9
CCOC(=O)C1CCCN(C(=O)c2cc3nc(-c4ccc5c(c4)OCO5)cc(C(F)(F)F)n3n2)C1 (centres undefined)	GC-B act 36.5 (no result: TAG inh)
O=C(CCc1nc(-c2ccccc2F)no1)NCCc1ccccc1F	none (no result: Efflux pump inh, A1 inh, HSV augment, TAG inh)
Cn1c(=O)c2c(nc(N/N=C3\CCCc4ccccc43)n2Cc2ccc(F)cc2)n(C)c1=O	GC-B act 49.6 (no result: TAG inh)
CCn1cc(C(=O)N2CCN(c3ccc(F)cc3)CC2)c(=O)c2ccc(C)nc21	none (no result: Efflux pump inh, A1 inh, HSV augment, TAG inh)
COc1ccc2[nH]c3c(c2c1)CCN1C(=O)C(CC(=O)NCCN2CCOCC2)C[C@H](C(=O)N2CCCCC2)[C@@]31CCc1ccccc1 (some centres undefined)	none (no result: A1 inh, HSV augment)
COc1ccc(C(=O)N/N=C/c2cc(Br)ccc2O)cc1OC	TAG inh 56.3
O=C(Nc1nc2cc3c(cc2s1)OCO3)c1cccc(N2C(=O)CCC2=O)c1	none
COC(=O)c1cc(C(=O)N2CCN(c3cccc(C)c3C)CC2)cc([N+](=O)[O-])c1	none
O=C(CCN1CCC(c2ccccc2)C1)c1ccccc1 (centres undefined)	GC-A act 58.5 (no result: TAG inh)
CCOC(=O)CCCNC(=O)OC1CCC12CCC(c1ccccc1)CC2 (centres undefined)	none (no result: Efflux pump inh, A1 inh, HSV augment, TAG inh)
CCOC(=O)c1c2c(n(-c3ccc(OC)cc3)c1C)C(=O)C(=O)c1ccccc1-2	TAG inh 71 (no result: GC-B act, Efflux pump inh, GC-A act, A1 inh, HSV augment)
COC(=O)[C@@]12CCCCC=C1N(CCc1ccc(Cl)cc1)C(=O)[C@H]2CC(=O)NCC1CCCCC1	none (no result: Efflux pump inh, A1 inh, HSV augment, TAG inh)
O=C(CCN1CCN(c2ccccc2)CC1)c1ccc(Br)cc1	GC-A act 40.1 (no result: HSV augment, TAG inh)
COCCCN1C(=O)[C@H](CC(=O)NCc2ccc(C)o2)[C@]2(C(=O)OC)CCCCC=C12	none (no result: Efflux pump inh, A1 inh, HSV augment, TAG inh)
CCC1(C)CC2(CCCN(CCC(=O)c3ccccc3)C2)CCO1 (centres undefined)	GC-A act 42.7
CC1(C)Cc2c(sc3c2c(=N)n(Cc2ccco2)c(=O)n3Cc2ccc(Cl)cc2)CO1	GC-B act 35
N=c1n(CC(=O)c2ccc(Br)s2)c2ccccc2n1Cc1ccccc1	TAG inh 53.0
O=C(O)c1ccc(N/N=C/c2ccc(-c3cccc(Cl)c3)o2)cc1	TAG inh 84
N=c1n(CCN2CCCCC2)c2ccccc2n1CC(=O)c1cccs1	none
O=C(CCN1CCC(c2ccccc2)C1)c1cccs1 (centres undefined)	GC-A act 51.6 (no result: TAG inh)
CC1CC1C(=O)Nc1nc(-c2ccc(Cl)s2)cs1 (centres undefined)	GC-A act 51
COc1ccc(CNC(=O)COC(=O)CCC2CCCCC2)cc1	none (no result: TAG inh)
FC(F)(F)c1cc(CCN2C(=S)NC[C@@H]2Cc2ccccc2)cc(C(F)(F)F)c1	none (no result: Efflux pump inh)
CCOC(=O)c1csc(NC(=O)C2CCCN(S(=O)(=O)c3ccc([N+](=O)[O-])cc3)C2)n1 (centres undefined)	none (no result: Efflux pump inh, A1 inh, HSV augment, TAG inh)
CCOC(=O)[C@]12CCCC=C1N(Cc1ccc(OC)cc1)C(=O)[C@@H]2CC(=O)NCCCOC	none (no result: Efflux pump inh, A1 inh, HSV augment, TAG inh)
COc1ccc(N2CCN(CCNS(=O)(=O)c3cccs3)CC2)cc1	none (no result: Efflux pump inh, A1 inh, HSV augment, TAG inh)
O=C(CCN1CCC2CCC(C2)C1)c1ccc(F)cc1 (centres undefined)	GC-A act 71.7 (no result: Efflux pump inh, A1 inh, HSV augment)
COc1ccc(-c2c(C#N)c(N)nc(Sc3ccc(Cl)cc3)c2C#N)cc1	TAG inh 54.1
CN(C)C(=O)COc1ccc2c(-c3ccccc3)cc(=O)oc2c1	none (no result: HSV augment)
COC(=O)[C@H](CC(C)C)N(CCCc1cn(CC2CCCCC2)nn1)S(=O)(=O)c1ccccc1Br	none (no result: Efflux pump inh, A1 inh, HSV augment, TAG inh)
O=C(CCN1CCCCCC1)c1ccccc1	GC-A act 71.3
Cc1nn(-c2ccccc2)c2sc(C(=O)N3CCN(S(=O)(=O)c4ccc(Br)s4)CC3)cc12	none (no result: Efflux pump inh, A1 inh, HSV augment, TAG inh)
